Consider 25 compounds from PubChem BioAssay (NCI).

Test systems include T-47D breast; MDA-MB-435 melanoma; SW-620 colon; MCF7 breast; HCT-116 colon; HCC-2998 colon; KM12 colon; BT-549 breast.
What all share (assay): NCI-60 one-dose screen, 48 h (100 = growth as untreated, 0 = no growth, -100 = all killed)
Common to all, as to conditions: 10 µM unless noted

Molecules are shown by their SMILES. This is part of a sample that, as a whole, favours compounds with a hit. Of some 83,000 tested, about 20% had one in any assay.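 Growth was measured after 48 h exposure to one concentration of compound in 96-well plates. Values under 10 count as active.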 Values without a mark were called inactive. Active and inactive are the calls of the source.

Take `O=S(=O)(O)CCI`: the growth in the experiment on T-47D breast is 99.4%; with MDA-MB-435 melanoma, 114%; in the experiment with SW-620 colon it was 102%; with MCF7 breast, 98.3%; in the experiment on HCT-116 colon, 98.3%; in the experiment with HCC-2998 colon, 110%. In the experiment on KM12 colon, the growth is 114%.

On to `O=C(Nc1ccc(-n2cc(-c3ccncc3)c(-c3ccc(Cl)c(O)c3)n2)cc1)c1ccc(Cl)c(Cl)c1`, for which the growth was 71.9% with T-47D breast; 43.5% in the experiment with MDA-MB-435 melanoma; 11.2% in the experiment with SW-620 colon; 27.9% in the experiment with MCF7 breast; 16.8% with HCT-116 colon; 10.1% in the experiment on HCC-2998 colon. Besides, the growth with KM12 colon was 0.115% (active).

For `O=C(c1ccccc1)c1ccccc1-c1ccccc1`, the growth in the experiment with T-47D breast is 27%; in the experiment with MDA-MB-435 melanoma, -22.2% (active); in the experiment on SW-620 colon, 15.8%; with MCF7 breast, 18.1%; with HCT-116 colon it was 14%; in the experiment on HCC-2998 colon, 47.1%. Moreover, in the experiment with KM12 colon, the growth was 29.5%.

Regarding `Cc1nc(NC(=S)Nc2ccc(F)cc2)sc1C(=O)NNC(=S)Nc1ccc(F)cc1`, the growth is 35.6% in the experiment on T-47D breast; 71.5% in the experiment with MDA-MB-435 melanoma; 86.7% in the experiment with SW-620 colon; 72.2% with MCF7 breast; 44.9% in the experiment with HCT-116 colon; 68.4% with HCC-2998 colon. The growth in the experiment on KM12 colon is 76.6%.

In the case of `COc1cccc(NC(=O)NCCNc2nccc(-c3c(-c4ccc(F)cc4)nc4sccn34)n2)c1`, the growth in the experiment on T-47D breast was 71.8%; with MDA-MB-435 melanoma, 76.9%; in the experiment with SW-620 colon, 101%; in the experiment with MCF7 breast, 32%; with HCT-116 colon, 67.8%; in the experiment with HCC-2998 colon, 105%. The growth with KM12 colon is 87.7%.

With `Nc1nc(-c2cccc(Br)c2)cc(-c2cc3ccccc3oc2=O)n1`, the growth with T-47D breast was 83.2%; in the experiment with MDA-MB-435 melanoma it was 117%; with SW-620 colon, 105%; in the experiment with MCF7 breast, 57.6%; in the experiment on HCT-116 colon, 85.5%; with KM12 colon, 99.2%.

As for `CCS(=O)(=O)N[C@@H]1O[C@H](COC(C)=O)C(OC(C)=O)[C@H](OC(C)=O)C1OC(C)=O` (some centres not stated), the growth in the experiment on T-47D breast was 90.7%; in the experiment with MDA-MB-435 melanoma, 103%; in the experiment on MCF7 breast, 103%; in the experiment with HCT-116 colon, 95.3%; with KM12 colon, 106%.

In the case of `COc1cc(-c2nn(-c3ccc(NC(=O)Nc4ccc(Cl)c(C(F)(F)F)c4)cc3)cc2-c2ccncc2)ccc1Cl`, the growth in the experiment on T-47D breast is 15.1%; in the experiment with SW-620 colon it was 13.4%; with MCF7 breast, 8.22% (active); with HCT-116 colon it was 2.34% (active); with HCC-2998 colon it was -2.15% (active); in the experiment with KM12 colon it was 6.77% (active).

For `O=[N+]([O-])c1ccc(-c2ncc(-c3ccc(O)cc3O)[nH]2)cc1`, the growth was 102% in the experiment on T-47D breast; 106% in the experiment with SW-620 colon; 90.3% in the experiment on MCF7 breast; 123% in the experiment on HCC-2998 colon; 112% in the experiment with KM12 colon.

`CC(=O)Nc1nc(C)c(C(=O)N/N=C/N2CCOCC2)s1`: the growth in the experiment with T-47D breast is 102%; in the experiment with SW-620 colon it was 107%; with MCF7 breast it was 98.6%; in the experiment on HCT-116 colon, 93.8%; with HCC-2998 colon it was 157%; with KM12 colon, 105%.

Regarding `C=C[C@]1(C)C=C2C(=O)[C@@]3(O)OC[C@@]4(CCCC(C)(C)C43O)C2(O)C(O)C1` (some centres not stated), the growth in the experiment with T-47D breast is 20.9%; in the experiment on MDA-MB-435 melanoma, 60.2%; in the experiment with SW-620 colon, -57.7% (active); with MCF7 breast it was 21%; with HCT-116 colon, -79.6% (active); in the experiment on KM12 colon it was 89.4%.

Regarding `N#Cc1c(N)nc(Nc2nc3ccccc3[nH]2)nc1-c1ccc(Cl)cc1`, the growth was 93.8% in the experiment on T-47D breast; 106% in the experiment with MDA-MB-435 melanoma; 117% with SW-620 colon; 86.9% in the experiment with MCF7 breast; 109% with HCT-116 colon; 109% in the experiment with KM12 colon.

In the case of `C/C=C/C/C=C/[C@H](C)C[C@H](O)[C@@H]1C[C@@H]2O[C@H]2/C=C/[C@H](O)[C@@H](O)/C=C/C[C@H](C)CC(=O)O1`, the growth with T-47D breast is 69.9%; with MDA-MB-435 melanoma it was 117%; in the experiment with SW-620 colon, 94.1%; in the experiment with MCF7 breast, 83.7%; with HCT-116 colon, 70.6%; in the experiment on HCC-2998 colon, 95.1%. In addition, the growth in the experiment on KM12 colon was 80.2%.

For `CCN(CC)c1ccc2nc3ccc(N=Nc4ccc(O)cc4)cc3[n+](-c3ccccc3)c2c1`, the growth with T-47D breast is 32.7%; in the experiment with MDA-MB-435 melanoma, 48.6%; with MCF7 breast, -13.8% (active); in the experiment on HCT-116 colon, 8.46% (active); with HCC-2998 colon it was 62.8%; in the experiment on KM12 colon it was 34.8%.

In the case of `C/C=C/C/C=C/[C@H](C)C[C@H](O)[C@@H]1C[C@@H]2O[C@H]2/C=C/[C@@H]2OC(C)(C)O[C@H]2/C=C/C[C@H](C)CC(=O)O1`, the growth with T-47D breast was -4.89% (active); in the experiment with MDA-MB-435 melanoma, 77.1%; in the experiment on SW-620 colon it was 56.8%; in the experiment on MCF7 breast, 45.1%; in the experiment with HCT-116 colon it was 18.6%; in the experiment with HCC-2998 colon it was 71.9%. Moreover, in the experiment with KM12 colon, the growth was 31.7%.

As for `Brc1ccc(-c2nc3ccccc3s2)cc1`, the growth in the experiment on BT-549 breast was 101%; in the experiment on MDA-MB-435 melanoma, 105%; in the experiment on SW-620 colon, 94.5%; with MCF7 breast, 58.7%; with HCT-116 colon it was 89.4%; in the experiment with HCC-2998 colon it was 110%. In addition, the growth with KM12 colon is 97.3%.

On to `CC(C)(C)c1ccc(OCCOC(=O)CBr)cc1`, for which the growth in the experiment on T-47D breast is 94.2%; in the experiment on MDA-MB-435 melanoma, 112%; in the experiment with SW-620 colon, 86.2%; with MCF7 breast it was 98.3%; with HCT-116 colon, 83.7%; in the experiment on HCC-2998 colon, 104%. Also, in the experiment on KM12 colon, the growth was 87.7%.

As for `COc1ccc2cc(C(C)C(=O)Nc3ccc(S(=O)(=O)Nc4cc(C)on4)cc3)ccc2c1` (configuration not stated), the growth is 84.8% with T-47D breast; 105% in the experiment with MDA-MB-435 melanoma; 102% in the experiment with MCF7 breast; 96.5% in the experiment with HCT-116 colon; 110% in the experiment with KM12 colon.

Consider `O=c1[nH]c2cc(O)ccc2n2cc3c(F)cccc3c12`, for which the growth in the experiment with T-47D breast was 39.1%; with MDA-MB-435 melanoma, -12.2% (active); in the experiment on SW-620 colon, 18.7%; in the experiment on MCF7 breast, -3.3% (active); in the experiment with HCT-116 colon, 19.9%; in the experiment with KM12 colon, 34.7%.

Consider `CC(=O)Nc1nc(C)c(C(=O)NN)s1`, for which the growth with T-47D breast was 85.9%; with SW-620 colon, 97.4%; in the experiment on MCF7 breast, 99.1%; in the experiment with HCT-116 colon it was 94.7%; in the experiment with HCC-2998 colon, 84.2%; in the experiment on KM12 colon, 102%.

Take `CC1(C)NCCC[C@]2(C)[C@H]3CC=C4[C@@H]5C[C@](C)(COC(=O)c6ccccc6C(=O)O)CC[C@]5(C)CC[C@@]4(C)[C@]3(C)CC[C@@H]12`: the growth in the experiment on BT-549 breast is 72.4%; in the experiment with MDA-MB-435 melanoma, 62.4%; in the experiment with SW-620 colon it was 67.2%; in the experiment with MCF7 breast, 41.1%; with HCT-116 colon, 16.5%; in the experiment with HCC-2998 colon, 73.4%. The growth with KM12 colon was 55.2%.

`CCCCn1c(Cc2ccc(OC)cc2)nc2cc(OC)c(OC)cc2c1=O`: the growth with T-47D breast was 57%; in the experiment with MDA-MB-435 melanoma, 83.7%; in the experiment on SW-620 colon it was 92.5%; in the experiment with MCF7 breast it was 81.3%; in the experiment with HCC-2998 colon it was 98.1%; in the experiment on KM12 colon it was 93.6%.

`NCCCOc1cc(Cl)ccc1NC(=O)c1cc2ccccc2cc1OCCCN`: the growth in the experiment on T-47D breast was -70.5% (active); in the experiment with SW-620 colon, -92% (active); in the experiment with MCF7 breast, -93.9% (active); with HCT-116 colon, -97.3% (active); in the experiment on KM12 colon, -94.9% (active).

Take `O=C1OC(c2ccc(-c3ccccc3)cc2)=C/C1=C/c1c2ccccc2cc2ccccc12`: the growth in the experiment with T-47D breast was 102%; in the experiment on MDA-MB-435 melanoma, 102%; in the experiment on SW-620 colon, 96.9%; in the experiment with MCF7 breast it was 83.9%; in the experiment with HCC-2998 colon, 98.7%; with KM12 colon, 97.3%.

As for `Cc1ccccc1-n1c(C)nc2cc(NC(=O)c3ccc(Cl)cc3)ccc2c1=O`, the growth with T-47D breast was 29%; in the experiment on MDA-MB-435 melanoma, 43.7%; in the experiment on SW-620 colon, 86%; with MCF7 breast, 57.8%; in the experiment with HCT-116 colon, 74.8%; with HCC-2998 colon, 80.9%. Besides, the growth with KM12 colon is 76.6%.
